The results in this text go back to PubChem BioAssay (NCI).

The nature of assay [1]: NCI Yeast Anticancer Drug Screen. Data for the rad50 strain (AID 155).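 Further: 0% = growth of vehicle-only cultures of the same strain.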 The conditions noted are these: S. cerevisiae rad50 strain growth inhibition, stronger effect = higher value. The procedure, abridged: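 Growth of the mutant yeast was measured after compound exposure and referenced to vehicle-treated cultures.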
Assay [2] in a line: NCI Yeast Anticancer Drug Screen. Data for the mec2-1 strain (AID 157). The conditions noted are these: S. cerevisiae mec2-1 strain, stronger effect = higher value. In a few lines:
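Strain: mec2-1 (DNA repair/cell cycle alteration). Compound exposure, then growth measured; inhibition expressed relative to vehicle.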

A short description of assay [3]: NCI Yeast Anticancer Drug Screen. Data for the sgs1 mgt1 strain (AID 161).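 Further: 0% = growth of cultures given vehicle only.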 The following applies: S. cerevisiae sgs1 mgt1 strain, stronger effect = higher value. The procedure, abridged: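 Genetically altered yeast, compound exposure, growth inhibition relative to vehicle.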
Assay [4] in a line: NCI Yeast Anticancer Drug Screen. Data for the cln2 rad14 strain (AID 165).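 Further: 0% = growth equal to vehicle treated cultures.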 The following applies: S. cerevisiae cln2 rad14 strain, stronger effect = higher value. The procedure, abridged: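 Compounds are applied to the cln2 rad14 yeast strain, and growth is then compared with that of vehicle-treated cultures to give inhibition.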
Assay [5] can be described thus: NCI Yeast Anticancer Drug Screen. Data for the bub3 strain (AID 167). The conditions noted are these: S. cerevisiae bub3 mutant strain, stronger effect = higher value. The procedure, abridged: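 Whole-cell yeast assay. The mutant strain was incubated with compounds, and growth inhibition was determined by comparison with vehicle-treated cells.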
Assay [6] can be described thus: NCI Yeast Anticancer Drug Screen. Data for the mlh1 rad18 strain (AID 175). The following applies: S. cerevisiae mlh1 rad18 strain growth inhibition, stronger effect = higher value. In a few lines: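 Read-out is yeast growth inhibition, calculated against vehicle-only controls. The compound was applied to a strain engineered with DNA damage repair alterations.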
Setting [7] is: at 5.0 µM (retest, dose inferred, filed as 0.5).
[8] abbreviates: at 50.0 µM (retest, dose inferred, filed as 5.0).

The panel holds about 79,000 compounds, 15% with a hit somewhere; the sample as a whole holds those more often. Unmarked numbers belong to inactive results. Active and inactive are the calls of the source. No stated cut-off is given here; in the data, active means growth inhibition above about 70%; inactive means the rest.

On to `CC(C)(C)c1ccc(C(=O)n2c(=S)oc3ccc(Cl)cc32)cc1`, for which the growth inhibition in assay [1] (setting [7]) is 50%; in assay [1] (setting [8]), 85% (active); in assay [1] (at 50.0 µM), 65%; in assay [2] (setting [7]), 44%; in assay [2] (setting [8]), 91% (active); in assay [2] (at 50.0 µM), 61.4%. The growth inhibition in assay [3] (setting [7]) is 46%; in assay [3] (setting [8]), 92% (active); in assay [3] (at 50.0 µM), 81.8% (active); in assay [4] (setting [7]), 39%; in assay [4] (setting [8]), 73% (active); in assay [4] (at 50.0 µM), 39.5%. In addition, the growth inhibition in assay [5] (setting [7]) is 43%; in assay [5] (setting [8]) it was 64%; in assay [5] (at 50.0 µM), 59.5%; in assay [6] (setting [7]) it was 51%; in assay [6] (setting [8]), 88% (active); in assay [6] (at 50.0 µM) it was 63%.

For the molecule `CCSC(=O)/C=C1\CN(C(=O)OC(C)(C)C)C1C(=O)OC(C)(C)C` (stereo not given), the growth inhibition is -23% in assay [1] (setting [7]); -7% in assay [1] (setting [8]); 30.1% in assay [1] (at 50.0 µM); -40% in assay [2] (setting [7]); -9% in assay [2] (setting [8]); 26.9% in assay [2] (at 50.0 µM). For the same molecule, the growth inhibition is -44% in assay [3] (setting [7]); -2% in assay [3] (setting [8]); 56% in assay [3] (at 50.0 µM); -35% in assay [4] (setting [7]); 14% in assay [4] (setting [8]); 72.9% (active) in assay [4] (at 50.0 µM). The growth inhibition is -57% in assay [5] (setting [7]); 10% in assay [5] (setting [8]); 58.5% in assay [5] (at 50.0 µM); -15% in assay [6] (setting [7]); 12% in assay [6] (setting [8]); 70% (active) in assay [6] (at 50.0 µM).

Take `C1=C(C2=C[P+](c3ccccc3)(c3ccccc3)C=C(c3ccccc3)O2)OC(c2ccccc2)=C[P+]1(c1ccccc1)c1ccccc1`: the growth inhibition is 7% in assay [1] (setting [7]); 15% in assay [1] (setting [8]); -10.1% in assay [1] (at 50.0 µM); 4% in assay [2] (setting [7]); 8% in assay [2] (setting [8]); -7.05% in assay [2] (at 50.0 µM). Moreover, the growth inhibition in assay [3] (setting [7]) is 5%; in assay [3] (setting [8]), 15%; in assay [3] (at 50.0 µM), -5.35%; in assay [4] (setting [7]), 5%; in assay [4] (setting [8]), 2%; in assay [4] (at 50.0 µM), 71% (active). Further, the growth inhibition in assay [5] (setting [7]) was 11%; in assay [5] (setting [8]), 66%; in assay [5] (at 50.0 µM), 6.8%; in assay [6] (setting [7]), 9%; in assay [6] (setting [8]), 6%; in assay [6] (at 50.0 µM), 18.3%.

As to `CC(=O)N(C)NC(=O)c1ccccc1`, the growth inhibition in assay [1] (setting [7]) is 1%; in assay [1] (setting [8]), -6%; in assay [1] (at 50.0 µM), 10.4%; in assay [2] (setting [7]) it was -1%; in assay [2] (setting [8]) it was 2%; in assay [2] (at 50.0 µM), -12.8%. Further, the growth inhibition in assay [3] (setting [7]) was 1%; in assay [3] (setting [8]), -4%; in assay [3] (at 50.0 µM), -10.2%; in assay [4] (setting [7]), -8%; in assay [4] (setting [8]), 5%; in assay [4] (at 50.0 µM) it was 27.3%. Moreover, the growth inhibition in assay [5] (setting [7]) was -2%; in assay [5] (setting [8]) it was -1%; in assay [5] (at 50.0 µM) it was 12.9%; in assay [6] (setting [7]), 0%; in assay [6] (setting [8]), -5%; in assay [6] (at 50.0 µM) it was -4.7%.

For the molecule `O=C(/C=C(\OB(F)F)c1ccccc1)c1ccccc1`, the growth inhibition was -2% in assay [1] (setting [7]); -4% in assay [1] (setting [8]); 100% (active) in assay [1] (at 50.0 µM); -18% in assay [2] (setting [7]); -19% in assay [2] (setting [8]); 98.9% (active) in assay [2] (at 50.0 µM). Further, the growth inhibition in assay [3] (setting [7]) was -4%; in assay [3] (setting [8]) it was 2%; in assay [3] (at 50.0 µM) it was 97.4% (active); in assay [4] (setting [7]), -8%; in assay [4] (setting [8]) it was 4%; in assay [4] (at 50.0 µM) it was 98.4% (active). In addition, the growth inhibition in assay [5] (setting [7]) is 2%; in assay [5] (setting [8]), -1%; in assay [5] (at 50.0 µM) it was 98.2% (active); in assay [6] (setting [7]), 1%; in assay [6] (setting [8]) it was -13%; in assay [6] (at 50.0 µM), 97.9% (active).

In the case of `O=C(/C=C\c1ccc(Cl)c(Cl)c1)c1cccs1`, the growth inhibition in assay [1] (setting [7]) is 13%; in assay [1] (setting [8]), -9%; in assay [1] (at 50.0 µM) it was 58.9%; in assay [2] (setting [7]) it was -2%; in assay [2] (setting [8]), 4%; in assay [2] (at 50.0 µM), 64.4%. Also, the growth inhibition is 4% in assay [3] (setting [7]); -25% in assay [3] (setting [8]); 92.2% (active) in assay [3] (at 50.0 µM); -6% in assay [4] (setting [7]); -3% in assay [4] (setting [8]); 51.6% in assay [4] (at 50.0 µM). The growth inhibition in assay [5] (setting [7]) was -4%; in assay [5] (setting [8]), 11%; in assay [5] (at 50.0 µM), 89.7% (active); in assay [6] (setting [7]), -3%; in assay [6] (setting [8]) it was 6%; in assay [6] (at 50.0 µM), 85.5% (active).

Turning to `CC1(C)NC(=O)C(C)(C)NC1=O`, the growth inhibition in assay [1] (setting [7]) was 4%; in assay [1] (setting [8]), -2%; in assay [1] (at 50.0 µM), -12.9%; in assay [2] (setting [7]), 1%; in assay [2] (setting [8]) it was 2%; in assay [2] (at 50.0 µM), 5.8%. The growth inhibition was 0% in assay [3] (setting [7]); -1% in assay [3] (setting [8]); -7.4% in assay [3] (at 50.0 µM); 2% in assay [4] (setting [7]); 3% in assay [4] (setting [8]); -19.9% in assay [4] (at 50.0 µM). Further, the growth inhibition in assay [5] (setting [7]) is 4%; in assay [5] (setting [8]) it was -2%; in assay [5] (at 50.0 µM), 48%; in assay [6] (setting [7]) it was 3%; in assay [6] (setting [8]), 3%; in assay [6] (at 50.0 µM), -14.8%.

`CC(C)C(=O)N1Cc2cc(Cl)cc(Cl)c2OC(=O)c2ccccc21`: the growth inhibition in assay [1] (setting [7]) was 18%; in assay [1] (setting [8]), 3%; in assay [1] (at 50.0 µM), 71% (active); in assay [2] (setting [7]), -1%; in assay [2] (setting [8]), 17%; in assay [2] (at 50.0 µM) it was 36.1%. Further, the growth inhibition in assay [3] (setting [7]) is -13%; in assay [3] (setting [8]), 3%; in assay [3] (at 50.0 µM), 43.6%; in assay [4] (setting [7]), 32%; in assay [4] (setting [8]), 47%; in assay [4] (at 50.0 µM), 48.7%. In addition, the growth inhibition is 19% in assay [5] (setting [7]); 28% in assay [5] (setting [8]); 52.9% in assay [5] (at 50.0 µM); 4% in assay [6] (setting [7]); 11% in assay [6] (setting [8]); 57.9% in assay [6] (at 50.0 µM).

With `COc1ccc(Cc2coc3ccccc3c2=O)cc1OC`, the growth inhibition in assay [1] (setting [7]) is -1%; in assay [1] (setting [8]), 12%; in assay [1] (at 50.0 µM), -0.55%; in assay [2] (setting [7]) it was 2%; in assay [2] (setting [8]) it was 10%; in assay [2] (at 50.0 µM), -2.5%. Besides, the growth inhibition in assay [3] (setting [7]) is 1%; in assay [3] (setting [8]), 18%; in assay [3] (at 50.0 µM), 18.4%; in assay [4] (setting [7]), 0%; in assay [4] (setting [8]), 3%; in assay [4] (at 50.0 µM), 3.8%. For the same molecule, the growth inhibition in assay [5] (setting [7]) is 23%; in assay [5] (setting [8]), 68%; in assay [5] (at 50.0 µM), 71.1% (active); in assay [6] (setting [7]), -3%; in assay [6] (setting [8]), 12%; in assay [6] (at 50.0 µM) it was 0.95%.

`CC(C)(Oc1ccc(-c2cccc3ccccc23)cc1)C(=O)O`: the growth inhibition in assay [1] (setting [7]) is 9%; in assay [1] (setting [8]), 42%; in assay [1] (at 50.0 µM), 58.3%; in assay [2] (setting [7]) it was 5%; in assay [2] (setting [8]), 51%; in assay [2] (at 50.0 µM), 13.7%. Further, the growth inhibition is 6% in assay [3] (setting [7]); 49% in assay [3] (setting [8]); 29.4% in assay [3] (at 50.0 µM); -6% in assay [4] (setting [7]); 54% in assay [4] (setting [8]); 70.5% (active) in assay [4] (at 50.0 µM). In addition, the growth inhibition in assay [5] (setting [7]) is 13%; in assay [5] (setting [8]), 54%; in assay [5] (at 50.0 µM), 67.8%; in assay [6] (setting [7]), -6%; in assay [6] (setting [8]), 49%; in assay [6] (at 50.0 µM) it was 28.8%.
